Experimental data from PubChem BioAssay (NCI).
This is part of a sample that, as a whole, favours compounds with a hit. Of some 79,000 tested, about 15% had one in any assay. Unmarked numbers belong to inactive results. The source made the active and inactive calls. No stated cut-off is given here; in the data, active means growth inhibition above about 70%; inactive means the rest.

Legend:
[1] = NCI Yeast Anticancer Drug Screen. Data for the rad50 strain (AID 155);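 further: 0% = growth of vehicle-only cultures of the same strain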; conditions: S. cerevisiae rad50 strain growth inhibition; at 50.0 µM; hits give high values
How it was run: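 Yeast carrying a defined DNA repair defect were exposed to test compounds, and growth was compared with vehicle-treated controls to give percent inhibition.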

[2] = NCI Yeast Anticancer Drug Screen. Data for the mec2-1 strain (AID 157); conditions: S. cerevisiae mec2-1 strain, at 50.0 µM, hits give high values
How it was run: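 Mutant yeast (mec2-1) grown with compound; growth inhibition relative to vehicle control reported.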

[3] = NCI Yeast Anticancer Drug Screen. Data for the sgs1 mgt1 strain (AID 161);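 further: 0% = growth of cultures given vehicle only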; conditions: S. cerevisiae sgs1 mgt1 strain, at 50.0 µM, hits give high values
How it was run: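 Growth of a repair-deficient yeast mutant was monitored after compound treatment and expressed as inhibition relative to vehicle-treated cultures.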

[4] = NCI Yeast Anticancer Drug Screen. Data for the cln2 rad14 strain (AID 165);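 further: 0% = growth equal to vehicle treated cultures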; conditions: S. cerevisiae cln2 rad14 strain, at 50.0 µM, hits give high values
How it was run: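 Readout is yeast growth inhibition versus vehicle-treated controls, using a strain with cln2 and rad14 alterations exposed to compound.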

[5] = NCI Yeast Anticancer Drug Screen. Data for the bub3 strain (AID 167); conditions: S. cerevisiae bub3 mutant strain, at 50.0 µM, hits give high values
How it was run: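 Compounds were applied to a genetically altered yeast strain carrying a cell-cycle control defect. Growth inhibition was scored against vehicle-treated controls.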

[6] = NCI Yeast Anticancer Drug Screen. Data for the mlh1 rad18 strain (AID 175); conditions: S. cerevisiae mlh1 rad18 strain growth inhibition; at 50.0 µM; hits give high values
How it was run: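 Genetically defined yeast (DNA repair-deficient) exposed to compounds; growth inhibition determined relative to vehicle.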

| SMILES | growth inhibition [1] | growth inhibition [2] | growth inhibition [3] | growth inhibition [4] | growth inhibition [5] | growth inhibition [6] |
| --- | --- | --- | --- | --- | --- | --- |
| Cc1ccc(NC(=O)CC2C(=O)Nc3ccccc3S2(=O)=O)c(C)c1 (stereo unspecified) | -24.6% | -24.8% | -6.8% | 20.6% | -2.85% | -10.6% |
| O=C(O)CNC(=O)C(Cc1ccccc1)NC(=O)CNC(=O)C(CSC(c1ccccc1)c1ccccc1)NC(=O)C(CSC(c1ccccc1)(c1ccccc1)c1ccccc1)NC(=O)OCc1ccccc1 (stereo unspecified) | -0.75% | 27% | 23.4% | -17.2% | -9.55% | 44.1% |
| CCOC(=O)/C(N=Nc1ccc(O)cc1)=C(\C)O | -6.4% | 28.4% | 17.7% | 24.9% | -1.2% | -0.65% |
| Clc1ccc(-c2nnc(-c3ccc4ccccc4c3)o2)cc1 | -43% | -60.8% | -22.2% | 3.1% | -47.5% | -25.4% |
| O=C1OC2=C(CCCC2)C(N2CCCCC2)C12SCCCS2 (stereo unspecified) | 3.65% | 14.4% | -6.75% | 11.4% | 5% | 2.55% |
| CC(=O)NC1C(O)C(NC(C)=O)C(OC(C)=O)C(OC(C)=O)C1OC(C)=O (stereo unspecified) | 33.4% | -9.7% | 4.1% | -15.4% | -0.15% | 1.35% |
| Oc1ccc(-c2nc(-c3cccnc3)c(-c3ccc(Cl)cc3)[nH]2)cc1 | 3.25% | -19.2% | 19.9% | 12.8% | 39.6% | 81.7% (active) |
| Cc1cccc(NS(=O)(=O)c2ccc(Cl)cc2)c1C | 98.5% (active) | 98.3% (active) | 98.2% (active) | 98.3% (active) | 98.4% (active) | 98.7% (active) |
| OC1OC2COC(c3ccccc3)OC2C(O)C1O (stereo unspecified) | 4% | -14.5% | 8.15% | -3.35% | -3.3% | -20.9% |
| CC(C)(C)/C(CC(=O)CCC(=O)Nc1ccc(Cl)cc1)=N\NC(N)=S | 11.7% | -6.75% | 19.1% | 9.75% | 1.65% | 20.8% |
| O=C(Oc1ccc([N+](=O)[O-])cc1)C(CSC(c1ccccc1)(c1ccccc1)c1ccccc1)N1C(=O)c2ccccc2C1=O (stereo unspecified) | 61.8% | 46.7% | 44.5% | 58.7% | 31.9% | 52.8% |
| COC(=O)C1OCOC2C(CO)OCOC12 (stereo unspecified) | 6.8% | 23.1% | -1.5% | -49.4% | 2.8% | -7.85% |
| CN(C)c1ccc(/C=C/C=C(/C#N)c2ccccc2)cc1 | 14.8% | 8.5% | 2.9% | 32.2% | 24.3% | 2.65% |
| C=C1c2nc3ccccc3n2C=C(c2ccc(Cl)cc2)N1c1ccc(OC)cc1 | -3.95% | 23.4% | 19.8% | 11.4% | 7.7% | 40.2% |
| CCC(=O)c1ccc(F)cc1 | 10.2% | -20.9% | 4.5% | 20.3% | -5.3% | 20.4% |
| C/C(=N\Nc1ccc2ccccc2n1)c1ccccc1O | -19% | -25.4% | -37.3% | -25.8% | -66.5% | -3.5% |
| CCC1(C(=O)OC)CCC2C3CCC4CCCCC4(C)C3CCC21C (stereo unspecified) | 4.6% | -8.9% | 9.25% | -3.95% | 5.4% | 11.1% |
| COC(=O)C(C(=O)C(=O)Nc1cccc(OC)c1)c1cnc2ccccc2n1 (stereo unspecified) | -16.4% | -8.85% | -9.45% | 21.2% | 6.9% | -10.5% |
| COC(C)CCOC(=O)COc1ccccc1 (stereo unspecified) | 17.8% | -10% | 8.35% | -11.3% | 13.8% | 8.3% |
| COC(=O)CC1(C(=O)OC)Nc2ccccc2C(=O)O1 (stereo unspecified) | 2.65% | 21.7% | 18.8% | -11.1% | -11.1% | 2.9% |
| CC/C(C)=N/C(=O)NN | -20.1% | 8.75% | -16.2% | 19.3% | 35.5% | 20.3% |
